# Results taken from the supplement of paper PMC10037445.
# Whole data set: some 2,900 compounds, median “IRF Lucia reporter activity, fold change vs agonist alone” near 0.9, cut for the highest 2% near 2.8. For the sample, the highest values were picked, then their nearest neighbours and some compounds at random.
# How the values were obtained:
# RAW-Dual [1] = test: IRF Lucia reporter activity, fold change vs agonist alone; cytotoxicity flag (confluency mask): not cytotoxic; higher = enhanced IRF activity
# Method in brief: (§1)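 RAW-Dual macrophages were seeded in DMEM at 50,000 cells/well in 384-well plates, given 50 nL of library stock by pin tool, and given a PRR agonist 1 h later. Plates were held at 37 °C, 5% CO2 for 20 hours, after which supernatant was read for IRF by QuantiLuc luminescence and for NF-κB by QuantiBlue absorbance at 620 nm. Reporter activity is expressed as fold change over wells that received agonist alone. A well was called cytotoxic when IncuCyte confluency fell below 70% of agonist controls in both mask sets.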
# RAW-Dual [2] = test: IRF Lucia reporter activity, fold change vs agonist alone; higher = enhanced IRF activity; settings: agonist: MPLA (TLR4) […]
# Method in brief: as §1
# RAW-Dual [3] = test: IRF Lucia reporter activity, fold change vs agonist alone; cytotoxicity flag (confluency mask): cytotoxic (confluency <70% of control); higher = enhanced IRF activity
# Method in brief: as §1
# [4] = agonist: 3'3'-cGAMP (STING) 10 ug/mL
# [5] = library stock concentration (final ~1000-fold dilution): 10 mM, cytotoxicity flag (confluency mask): not cytotoxic
smiles,measurement,setting,value
COc1ccc2cc1Oc1ccc(cc1)CC1c3cc(c(OC)cc3CCN1C)Oc1c(OC)c(OC)cc3c1C(C2)N(C)CC3 (stereo not given) (library stock concentration (final ~1000-fold dilution): 10 mM),IRF Lucia reporter activity,RAW-Dual [1]; [4],1.01
same,IRF Lucia reporter activity,RAW-Dual [1]; agonist: LPS (TLR4) 0.1 ug/mL,0.352
Cn1c(=O)cc(N2CCCC(N)C2)n(Cc2cc(F)ccc2C#N)c1=O.O=C(O)CCC(=O)O (stereo not given) (library stock concentration (final ~1000-fold dilution): 10 mM),IRF Lucia reporter activity,RAW-Dual [1]; [4],1.04
same,IRF Lucia reporter activity,RAW-Dual [1]; agonist: LPS (TLR4) 0.1 ug/mL,1.26
Cn1c(=O)cc(N2CCCC(N)C2)n(Cc2cc(F)ccc2C#N)c1=O.O=C(O)CCC(=O)O (stereo not given),IRF Lucia reporter activity,RAW-Dual [2]; [5],1.13
CCC(C)CC(C)CCCCCCCCC(=O)NC1CC(O)C(NCCN)NC(=O)C2C(O)CCN2C(=O)C(C(O)CCN)NC(=O)C(C(O)C(O)c2ccc(O)cc2)NC(=O)C2CC(O)CN2C(=O)C(C(C)O)NC1=O (stereo not given) (library stock concentration (final ~1000-fold dilution): 10 mM water),IRF Lucia reporter activity,RAW-Dual [1]; [4],0.923
same,IRF Lucia reporter activity,RAW-Dual [1]; agonist: LPS (TLR4) 0.1 ug/mL,0.909
CCC(C)CC(C)CCCCCCCCC(=O)NC1CC(O)C(NCCN)NC(=O)C2C(O)CCN2C(=O)C(C(O)CCN)NC(=O)C(C(O)C(O)c2ccc(O)cc2)NC(=O)C2CC(O)CN2C(=O)C(C(C)O)NC1=O (stereo not given),IRF Lucia reporter activity,"RAW-Dual [2]; library stock concentration (final ~1000-fold dilution): 10 mM water, cytotoxicity flag (confluency mask): not cytotoxic",1.21
Cn1cnc2c(F)c(Nc3ccc(Br)cc3F)c(C(=O)NOCCO)cc21 (library stock concentration (final ~1000-fold dilution): 10 mM),IRF Lucia reporter activity,RAW-Dual [1]; [4],0.728
same,IRF Lucia reporter activity,RAW-Dual [1]; agonist: LPS (TLR4) 0.1 ug/mL,2.67
Cn1cnc2c(F)c(Nc3ccc(Br)cc3Cl)c(C(=O)NOCCO)cc21,IRF Lucia reporter activity,RAW-Dual [2]; [5],2.77
Cn1cnc2c(F)c(Nc3ccc(Br)cc3Cl)c(C(=O)NOCCO)cc21 (library stock concentration (final ~1000-fold dilution): 10 mM),IRF Lucia reporter activity,RAW-Dual [1]; [4],0.69
same,IRF Lucia reporter activity,RAW-Dual [1]; agonist: LPS (TLR4) 0.1 ug/mL,3.1
Cn1cnc2c(F)c(Nc3ccc(Br)cc3F)c(C(=O)NOCCO)cc21,IRF Lucia reporter activity,RAW-Dual [2]; [5],2.67
COCCOc1nc(N)c2[nH]c(=O)n(Cc3ccc(C(=O)O)cc3)c2n1 (library stock concentration (final ~1000-fold dilution): 10 mM),IRF Lucia reporter activity,RAW-Dual [1]; [4],1.54
same,IRF Lucia reporter activity,RAW-Dual [1]; agonist: LPS (TLR4) 0.1 ug/mL,1.06
COC(C(=O)N1Cc2[nH]nc(NC(=O)c3ccc(N4CCN(C)CC4)cc3)c2C1)c1ccccc1 (stereo not given) (library stock concentration (final ~1000-fold dilution): 10 mM),IRF Lucia reporter activity,RAW-Dual [1]; [4],0.149
same,IRF Lucia reporter activity,RAW-Dual [1]; agonist: LPS (TLR4) 0.1 ug/mL,0.162
COC(C(=O)N1Cc2[nH]nc(NC(=O)c3ccc(N4CCN(C)CC4)cc3)c2C1)c1ccccc1 (stereo not given),IRF Lucia reporter activity,RAW-Dual [2]; [5],0.147
Cn1cncc1C(N)(c1ccc(Cl)cc1)c1ccc2c(c1)c(-c1cccc(Cl)c1)cc(=O)n2C (stereo not given) (library stock concentration (final ~1000-fold dilution): 10 mM),IRF Lucia reporter activity,RAW-Dual [3]; [4],0.374
same,IRF Lucia reporter activity,RAW-Dual [3]; agonist: LPS (TLR4) 0.1 ug/mL,0.641
Cn1cncc1C(N)(c1ccc(Cl)cc1)c1ccc2c(c1)c(-c1cccc(Cl)c1)cc(=O)n2C (stereo not given),IRF Lucia reporter activity,"RAW-Dual [2]; library stock concentration (final ~1000-fold dilution): 10 mM, cytotoxicity flag (confluency mask): cytotoxic (confluency <70% of control)",0.481
COC(=O)NC(C(=O)N1CCCC1c1ncc(-c2ccc3c(c2)OC(c2ccccc2)n2c-3cc3cc(-c4cnc(C5CCCN5C(=O)C(NC(=O)OC)C(C)C)[nH]4)ccc32)[nH]1)C(C)C (stereo not given),IRF Lucia reporter activity,RAW-Dual [2]; [5],1.01
COC(=O)NC(C(=O)N1CCCC1c1ncc(-c2ccc(-c3ccc(-c4cnc(C5CCCN5C(=O)C(NC(=O)OC)C(C)C)[nH]4)cc3)cc2)[nH]1)C(C)C.Cl.Cl (stereo not given) (library stock concentration (final ~1000-fold dilution): 10 mM),IRF Lucia reporter activity,RAW-Dual [1]; [4],0.948
same,IRF Lucia reporter activity,RAW-Dual [1]; agonist: LPS (TLR4) 0.1 ug/mL,7.56
COC(=O)NC(C(=O)N1CCCC1C(=O)Nc1ccc(C2CCC(c3ccc(NC(=O)C4CCCN4C(=O)C(NC(=O)OC)C(C)C)cc3)N2c2ccc(C(C)(C)C)cc2)cc1)C(C)C (stereo not given),IRF Lucia reporter activity,RAW-Dual [2]; [5],0.973
COC(=O)NC(C(=O)N1CC2(CC2)CC1c1ncc(-c2ccc3c(c2)C(F)(F)c2cc(-c4ccc5nc(C6C7CCC(C7)N6C(=O)C(NC(=O)OC)C(C)C)[nH]c5c4)ccc2-3)[nH]1)C(C)C (stereo not given) (library stock concentration (final ~1000-fold dilution): 10 mM),IRF Lucia reporter activity,RAW-Dual [1]; [4],0.913
same,IRF Lucia reporter activity,RAW-Dual [1]; agonist: LPS (TLR4) 0.1 ug/mL,1.23
COC(=O)NC(C(=O)N1CCCC1c1ncc(-c2ccc(-c3ccc(-c4cnc(C5CCCN5C(=O)C(NC(=O)OC)C(C)C)[nH]4)cc3)cc2)[nH]1)C(C)C (stereo not given) (library stock concentration (final ~1000-fold dilution): 10 mM),IRF Lucia reporter activity,RAW-Dual [1]; [4],1.04
same,IRF Lucia reporter activity,RAW-Dual [1]; agonist: LPS (TLR4) 0.1 ug/mL,4.15
COC(=O)NC(C(=O)N1CCCC1C(=O)Nc1ccc(C2CCC(c3ccc(NC(=O)C4CCCN4C(=O)C(NC(=O)OC)C(C)C)cc3)N2c2ccc(C(C)(C)C)cc2)cc1)C(C)C (stereo not given) (library stock concentration (final ~1000-fold dilution): 10 mM),IRF Lucia reporter activity,RAW-Dual [1]; [4],0.995
same,IRF Lucia reporter activity,RAW-Dual [1]; agonist: LPS (TLR4) 0.1 ug/mL,1.21
COC(=O)NC(C(=O)N1CCCC1c1ncc(-c2ccc3c(c2)OC(c2ccccc2)n2c-3cc3cc(-c4cnc(C5CCCN5C(=O)C(NC(=O)OC)C(C)C)[nH]4)ccc32)[nH]1)C(C)C (stereo not given) (library stock concentration (final ~1000-fold dilution): 10 mM),IRF Lucia reporter activity,RAW-Dual [1]; [4],1.07
same,IRF Lucia reporter activity,RAW-Dual [1]; agonist: LPS (TLR4) 0.1 ug/mL,1.16
COC(=O)NC(C(=O)N1CCCC1c1ncc(-c2ccc(-c3ccc(-c4cnc(C5CCCN5C(=O)C(NC(=O)OC)C(C)C)[nH]4)cc3)cc2)[nH]1)C(C)C.Cl.Cl (stereo not given),IRF Lucia reporter activity,RAW-Dual [2]; [5],5.97
COCC1CC(c2ncc(-c3ccc4c(c3)COc3cc5c(ccc6[nH]c(C7CCC(C)N7C(=O)C(NC(=O)OC)C(C)C)nc65)cc3-4)[nH]2)N(C(=O)C(NC(=O)OC)c2ccccc2)C1 (stereo not given),IRF Lucia reporter activity,RAW-Dual [2]; [5],0.857
COCC1CC(c2ncc(-c3ccc4c(c3)COc3cc5c(ccc6[nH]c(C7CCC(C)N7C(=O)C(NC(=O)OC)C(C)C)nc65)cc3-4)[nH]2)N(C(=O)C(NC(=O)OC)c2ccccc2)C1 (stereo not given) (library stock concentration (final ~1000-fold dilution): 10 mM),IRF Lucia reporter activity,RAW-Dual [1]; [4],0.767
same,IRF Lucia reporter activity,RAW-Dual [1]; agonist: LPS (TLR4) 0.1 ug/mL,0.91
COC(=O)NC(C(=O)N1CC2(CC2)CC1c1ncc(-c2ccc3c(c2)C(F)(F)c2cc(-c4ccc5nc(C6C7CCC(C7)N6C(=O)C(NC(=O)OC)C(C)C)[nH]c5c4)ccc2-3)[nH]1)C(C)C (stereo not given),IRF Lucia reporter activity,RAW-Dual [2]; [5],0.979
COC(=O)NC(C(=O)N1CCCC1c1ncc(-c2ccc(-c3ccc(-c4cnc(C5CCCN5C(=O)C(NC(=O)OC)C(C)C)[nH]4)cc3)cc2)[nH]1)C(C)C (stereo not given),IRF Lucia reporter activity,RAW-Dual [2]; [5],3.26
